The list is not random: actives were taken first. Their share in the collection is about 12%.
PLK1 PBD block = qHTS for Inhibitors of PLK1-PDB (polo-like kinase 1 - polo-box domain): Primary Screen. Serine/threonine-protein kinase PLK1 (Homo sapiens), P53350. Plk1 PBD binding of FITC phosphopeptide, fluorescence polarization. Potency, µM, hits mostly inhibitors. 360,000 compounds, 2.8% hits. AID 720504, 2013; further: series mostly up to about 57 µM; nearly all actives have a fitted effect of over 65% in size
Target sequence (P53350 whole entry, looked up, the tested form may be a part): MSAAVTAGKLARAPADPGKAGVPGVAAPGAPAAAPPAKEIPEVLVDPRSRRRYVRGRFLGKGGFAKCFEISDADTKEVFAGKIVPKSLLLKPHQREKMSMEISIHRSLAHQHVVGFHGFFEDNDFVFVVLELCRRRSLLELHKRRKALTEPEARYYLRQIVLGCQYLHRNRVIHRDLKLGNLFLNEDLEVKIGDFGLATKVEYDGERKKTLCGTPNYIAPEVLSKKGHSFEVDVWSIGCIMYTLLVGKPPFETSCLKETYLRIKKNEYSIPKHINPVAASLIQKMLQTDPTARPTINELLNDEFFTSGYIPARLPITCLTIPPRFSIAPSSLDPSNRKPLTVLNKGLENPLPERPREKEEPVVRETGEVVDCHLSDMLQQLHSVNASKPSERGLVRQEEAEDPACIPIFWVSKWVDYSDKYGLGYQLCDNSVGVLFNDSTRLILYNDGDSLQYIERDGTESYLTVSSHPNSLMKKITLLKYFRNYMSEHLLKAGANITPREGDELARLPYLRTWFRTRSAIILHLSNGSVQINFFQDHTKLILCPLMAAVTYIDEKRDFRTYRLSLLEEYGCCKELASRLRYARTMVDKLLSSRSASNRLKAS
HP1b binding inh = HTS for Inhibitors of HP1-beta Chromodomain Interactions with Methylated Histone Tails | Chromobox protein homolog 1 (Homo sapiens), P83916 | AlphaScreen HP1-beta / biotin-H3K9me3 peptide binding | 390,000 compounds, 0.56% hits | Potency, µM (titrated, usually from 114 µM), most hits filed as inhibitors; further: nearly all actives have a fitted effect of over 70% in size
Target sequence (P83916 whole entry, looked up): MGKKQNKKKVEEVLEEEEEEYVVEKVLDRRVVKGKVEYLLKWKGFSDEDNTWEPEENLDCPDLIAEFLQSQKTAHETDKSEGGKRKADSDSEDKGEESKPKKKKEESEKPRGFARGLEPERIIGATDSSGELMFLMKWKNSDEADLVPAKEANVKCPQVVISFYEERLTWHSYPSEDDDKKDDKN
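AlphaScreen: HP1-beta (50 nM) preformed 30 min with biotin-H3(1-18)K9me3 peptide (50 nM) in PBS pH 7.4, 0.01% Tween-20. Compound added for 30 min at RT, then streptavidin donor/nickel chelate acceptor beads (10 ug/mL) for 30 min.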
G9a inh = qHTS Assay for Inhibitors of Histone Lysine Methyltransferase G9a; Histone-lysine N-methyltransferase EHMT2 (Homo sapiens), Q96KQ7; G9a H3K9 monomethylation, AlphaScreen, 2 h; Potency, µM (series often up to 102 µM), usual class: inhibitors; 350,000 compounds, 8.8% hits; AID 504332, 2011; further: nearly all actives have a fitted effect of over 75% in size
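Enzyme 20 nM + cpd, 15 min RT; add b-H3K9 pep 500 nM / SAM 20 uM; 2 h RT; anti-H3K9me1 Ab 0.5 ug/mL + SA donor / anti-rabbit acceptor beads 20 ug/mL each, 10 min; AlphaScreen read.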
JMJD2A Tudor = qHTS Assay for Inhibitors of JMJD2A-Tudor Domain. 390,000 compounds, 4.4% hits. AID 504339, 2011. Lysine-specific demethylase 4A (Homo sapiens), O75164. AlphaScreen JMJD2A-Tudor / H3K4me3 peptide binding. Potency, µM (doses to about 114 µM), hits mostly inhibitors; further: nearly all actives have a fitted effect of over 50% in size
BAZ2B block = qHTS Assay for Inhibitors of BAZ2B; AlphaScreen BAZ2B-H3K14Ac peptide displacement; Potency, µM (series often up to 114 µM), hits mostly inhibitors; 360,000 compounds, 4.4% hits; AID 504333, 2011; further: nearly all actives have a fitted effect of over 60% in size
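Inhibition is scored as reduced AlphaScreen emission. The BAZ2B/b-H3(5-23)K14Ac complex (50 nM each) in PBS pH 7.4, 0.01% Tween-20 meets compound (up to 110 uM) for 30 min at RT before bead addition.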
PI5P4Ka inh = qHTS for Inhibitors of phosphatidylinositol 5-phosphate 4-kinase (PI5P4K); Phosphatidylinositol 5-phosphate 4-kinase type-2 alpha (Homo sapiens), P48426; PI5P4Kalpha enzyme, ADP-Glo luminescence, 60 min; active compounds read low; max response, %; 330,000 compounds, 1.2% hits; AID 652105, 2013; active means max response of -50% or lower; inconclusive means between -30% and -50%; inactive means -30% or higher; further: value at the top dose of about 77 µM
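Enzyme plus substrate dispensed, test compounds pinned in, then ATP (5 microM final) added. After 60 min at RT, ADP-Glo reagent 1 for 45 min and reagent 2 for 30 min preceded luminescence imaging.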
Large screens that a line does not name were inactive. Unless noted, the call rests on the fitted dose curve; in most records, active means well fitted curve in the direction sought with a large enough effect; inconclusive means small, poorly fitted or top-dose-only effect, or another doubt; inactive means no such curve, though single readings can be large; an effect the other way counts as inactive or inconclusive.

COCCn1nnnc1CN1CCOCC1	G9a inh 50.1µM (no result: PI5P4Ka inh)
O=C(Nc1nccs1)c1ncc(Cl)c(Cl)c1Cl	G9a inh 45µM
CCCCCCCCCCCCCCC/C=C/[C@@H](O)[C@H](NC(=O)CCCCCCCCCCCCC)OC (tested in a mixture with another compound)	G9a inh 20µM (no result: PLK1 PBD block, HP1b binding inh, JMJD2A Tudor, BAZ2B block, PI5P4Ka inh)
COc1ccc(C2=Nn3c(nnc3-c3cccc(OC)c3OC)SC2)c(OC)c1	none (no result: PLK1 PBD block, HP1b binding inh, G9a inh, BAZ2B block, PI5P4Ka inh)
COc1ccc2[nH]c(C)c(C(=O)CN3CCOCC3)c2c1	G9a inh inconclusive, BAZ2B block inconclusive
Cc1cc(C)n(CCCNCC(O)c2ccccc2)n1 (stereo not drawn)	HP1b binding inh inconclusive, G9a inh 22µM, JMJD2A Tudor 79µM, BAZ2B block inconclusive
CCOC(=O)N1CCN(C(=O)CN2C(=O)NC(c3ccccc3)(c3ccccc3)C2=O)CC1	none
CCOc1ccc(CCNC(=O)COC(=O)CSc2ccc(C)cc2)cc1OCC	none
O=[N+]([O-])c1ccc(Cl)cc1Sc1nc2ccccc2o1	HP1b binding inh 13µM, G9a inh inconclusive, JMJD2A Tudor 45µM, BAZ2B block 14µM (no result: PI5P4Ka inh)
CCCCN1C(=O)Cc2c1nc(N)c1c(N)nc(N(CCC)CCC)c(C#N)c21	HP1b binding inh inconclusive, G9a inh 40µM, PI5P4Ka inh inconclusive
CSCC(=O)NC1CCCc2c1cnn2-c1ccc(C)c(C)c1 (stereo not drawn)	none (no result: G9a inh)
Oc1ccc(/C=N/Nc2ccnc3cc(Cl)ccc23)cc1O	G9a inh inconclusive, BAZ2B block 40µM, PI5P4Ka inh inconclusive
CC(C)(C)NC(=O)COc1ccc(CNCc2cccnc2)cc1	PLK1 PBD block inconclusive, JMJD2A Tudor 89µM, BAZ2B block inconclusive
CC(C)N(C(C)C)S(=O)(=O)c1ccc(NN)nc1	none
Cc1cc(C)nc(NC(=O)CSc2nn(-c3ccccc3)c(=S)s2)n1	G9a inh inconclusive, JMJD2A Tudor inconclusive, BAZ2B block 79µM
COC(=O)C(CC(C)C)NS(=O)(=O)c1ccccc1Br (stereo not drawn)	none (no result: PLK1 PBD block, G9a inh, BAZ2B block, PI5P4Ka inh)
CN(C)c1ccc(C2CC(c3cccc(NS(C)(=O)=O)c3)=NN2C(=O)c2ccccc2)cc1 (stereo not drawn)	HP1b binding inh inconclusive, BAZ2B block 20µM (no result: G9a inh)
COc1ccc(NC(=O)[C@@H]2[C@@H]3C(=O)N(C4CCCCC4)C(=O)[C@@H]3C3c4ccccc4C=CN32)cc1 (stereo partly drawn)	G9a inh inconclusive (no result: BAZ2B block)
C=CCSC1=Nc2cc(OC)c(OC)cc2C2=NC(=O)CN12	G9a inh 50µM
O=C(CSc1nccn1Cc1ccc(Cl)cc1)Nc1ccc2c(c1)OCCO2	G9a inh inconclusive, JMJD2A Tudor 50.1µM, BAZ2B block inconclusive (no result: PLK1 PBD block, PI5P4Ka inh)
COc1ccc(-c2nnc(NC(=O)c3ccc(S(=O)(=O)N4COCC4(C)C)cc3)o2)cc1	PLK1 PBD block inconclusive, BAZ2B block 56.2µM
O=C(Cn1cnc2sc3c(c2c1=O)CCCC3)NCC(=O)Nc1ccc(F)cc1F	none
COc1cccc(NC(=O)C2CCCN(S(=O)(=O)c3cn(C(C)C)cn3)C2)c1 (stereo not drawn)	none (no result: PLK1 PBD block, PI5P4Ka inh)
O=C1C2CC=CCC2C(=O)N1CC1CCCO1 (stereo not drawn)	PLK1 PBD block 23.8µM, JMJD2A Tudor inconclusive
CCOc1ccc(C(=O)N2CCN(CC(=O)N3CCCC3)CC2)cc1OCC	JMJD2A Tudor inconclusive
O=C(CCCSc1nc2ccccc2[nH]1)NC1CCCCC1	none
N#Cc1ccccc1S(=O)(=O)NC(=O)[C@H]1O[C@@H](n2cnc3c(N)ncnc32)[C@H](O)[C@@H]1O	none (no result: HP1b binding inh, G9a inh, JMJD2A Tudor, BAZ2B block)
S=C1NC(c2ccccc2)N2C(=S)NC(c3ccccc3)N12 (stereo not drawn)	PLK1 PBD block inconclusive, HP1b binding inh 32µM, G9a inh inconclusive, JMJD2A Tudor 13µM, BAZ2B block 79µM, PI5P4Ka inh -81
COc1ccc(Cl)cc1NC(=O)CN1C(=O)CC(C)S(=O)(=O)c2ccccc21 (stereo not drawn)	none (no result: BAZ2B block)
CCc1nc2nc(C)c(NS(=O)(=O)c3ccc(F)c(C)c3)c(=O)n2[nH]1	none (no result: PLK1 PBD block, PI5P4Ka inh)
CCN(CC)c1nc(C)c2c(c1C#N)CC(C)(C)OC2	none
COCCn1c(=O)c(CCc2ccccc2)nc2cnc(N(C)C)nc21	none (no result: PLK1 PBD block, HP1b binding inh, JMJD2A Tudor, BAZ2B block, PI5P4Ka inh)
Nc1nonc1-n1nnc(C(=O)N/N=C/c2cccc(O)c2)c1CN1CCCC1	G9a inh 45µM
Cc1c(/C=C(\C#N)C(=O)NCc2ccccc2)cc(C#N)n1C	none
CC(=O)Nc1ccc(NC(=O)C2(C)CC2(Cl)Cl)cc1 (stereo not drawn)	PLK1 PBD block 21µM, JMJD2A Tudor inconclusive
COc1cccc(-n2c(SCC(=O)Nc3cc(C)ccc3C)nc3c(oc4ccccc43)c2=O)c1	none (no result: PLK1 PBD block, PI5P4Ka inh)
CCCCCC(=O)Nc1nc(C)c(-c2csc(Nc3ccccc3OC)n2)s1	G9a inh inconclusive, JMJD2A Tudor inconclusive, BAZ2B block inconclusive
CC(C)Sc1nc2ccccc2[nH]1	G9a inh 56.2µM
CC(=O)n1nc(-c2ccco2)nc1SCc1ccccc1	PLK1 PBD block inconclusive, G9a inh 45µM
COc1cccc(OC)c1OCCCCCc1c(C)n[nH]c1C	G9a inh 50µM
Cc1ccc(S(=O)(=O)/N=S(/c2ccccc2)C(C)C)cc1 (stereo not drawn)	PLK1 PBD block 10.6µM, HP1b binding inh inconclusive, G9a inh 4.47µM
CC(=O)Nc1ccc(NC(=O)CSc2nnc(NC(=O)c3ccc(Br)o3)s2)cc1	PLK1 PBD block inconclusive, G9a inh 16µM, BAZ2B block inconclusive
Cn1cccc1Cc1nnc(SCC(=O)N2CCOCC2)n1-c1ccc(F)cc1	G9a inh inconclusive
O=C(Nc1ccc2cn[nH]c2c1)c1c(Cl)cccc1Cl	PLK1 PBD block inconclusive, G9a inh 1.78µM, JMJD2A Tudor inconclusive, BAZ2B block 50.1µM
N#Cc1ccc(C=NN2CCCCCC2)cc1	HP1b binding inh inconclusive, JMJD2A Tudor 35µM (no result: G9a inh, BAZ2B block)
Cc1ccc(-n2c3nc(=O)[nH]c(=O)c-3cc3cc([N+](=O)[O-])ccc32)cc1C	PLK1 PBD block 8.4µM, G9a inh 45µM
O=C(Nc1nnc(C2=COCCO2)o1)c1ccc(S(=O)(=O)N2CCCC2)cc1	G9a inh inconclusive, JMJD2A Tudor 50.1µM (no result: BAZ2B block)
C=CCN=C1NN=C(c2cc(C)n(CC=C)c2C)CS1	G9a inh inconclusive, JMJD2A Tudor inconclusive, BAZ2B block inconclusive
Cc1cc(C)c(C#N)c(SCC(=O)N2CCCCC2)n1	PLK1 PBD block inconclusive, G9a inh 14µM, JMJD2A Tudor inconclusive

Bioassay records: PubChem BioAssay, National Center for Advancing Translational Sciences (NCATS)
